Inconclusive results are not listed. Active and inactive are the calls of the source. Unless noted, the call rests on the fitted dose curve.
Tests used:
[1] = Nuclear factor erythroid 2-related factor 2/antioxidant responsive element (Nrf2/ARE) small molecule agonists: qHTS cell viability counter screen in human keratinocytes (AID 1919968; active means well fitted curve in the direction sought with a large enough effect in the repeat runs; an effect the other way counts as inactive or inconclusive; further: nearly all actives have a fitted effect of over 55% in size)
Outline: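 Fluorescence read-out from CellTiter-Fluor after 1 h at 37 C. Wells held HaCaT-derived ARE-luciferase reporter cells (1,500/well) treated 23 h with DMSO-dissolved compounds. Run in the same wells as the luciferase agonist read.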

[2] = Nuclear factor erythroid 2-related factor 2/antioxidant responsive element (Nrf2/ARE) small molecule agonists: luciferase reporter gene qHTS assay in human keratinocytes (AID 1919969); further: nearly all actives have a fitted effect of over 35% in size
[3] = target: Gonadotropin-releasing hormone receptor (Homo sapiens) (UniProt P30968); test: Human gonadotropin-releasing hormone receptor (GnRHR) small molecule agonists, calcium flux assay in GnRHR-HEK293 cells (AID 1920063); further: nearly all actives have a fitted effect of over 35% in size
Outline: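 Calcium-dye fluorescence, Ex/Em=480/540, recorded every 1 sec over 3 min after compound addition to GnRHR-HEK293 cells. Cells had been seeded 18 hours earlier and dye-loaded for 1 hour at 37 C. Fifteen concentrations, triplicates.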

[4] = target: KiSS-1 receptor (Homo sapiens) (UniProt Q969F8); test: Human kisspeptin (KISS1R) small molecule agonists, calcium flux assay in KISS1R-HEK293 cells (AID 1920064; active means well fitted curve in the direction sought with a large enough effect in the repeat runs; an effect the other way counts as inactive or inconclusive)
Outline: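 Calcium flux read-out: kinetic fluorescence at Ex/Em=480/540, 1 s intervals over 3 min, after pin-tool compound addition to dye-loaded KISS1R-HEK293 cells. Fifteen concentrations, triplicates.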

[5] = G protein-coupled receptor (GPCR) small molecule agonists, calcium flux assay: HEK293 wild type cell line counter screen (AID 1920065)
Outline: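 Agonist mode; 18 h seeding at 37 C, 1 h dye load at 37 C; compounds pinned from DMSO, ATP as positive control; kinetic fluorescence 480/540 nm, 3 min, 1 s reads; 15 concentrations, triplicate.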

[6] = p53 small molecule agonists, cell-based qHTS assay with human liver microsomes (AID 1963577);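 further: p53 response element beta-lactamase reporter cells with liver microsomes plus NADPH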
Outline: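 In this qHTS, p53 response-element beta-lactamase cells receive test compound together with a microsome/NADPH activating system (0.5 mg/mL final each) and are incubated 16 h at 37 C before LiveBLAzer fluorescence detection.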

[7] = p53 small molecule agonists, cell-based qHTS assay with rat liver microsomes (AID 1963578)
Outline: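 Agonist mode in p53RE-bla reporter cells, with compounds co-incubated 16 h at 37 C alongside 0.5 mg/mL rat liver microsomes and 0.5 mg/mL NADPH (final), followed by a 2 h LiveBLAzer detection step.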

[8] = p53 small molecule agonists, cell-based qHTS assay with human liver microsomes: qHTS cell viability counter screen (AID 1963579); further: nearly all actives have a fitted effect of over 45% in size
Outline: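 Metabolically activated exposure: compounds, human liver microsomes and NADPH (0.5 mg/mL final apiece) were added to p53RE-bla cells seeded 5 h earlier, left 16 h at 37 C, and then assessed for viability by CellTiter-Glo luminescence.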

[9] = p53 small molecule agonists, cell-based qHTS assay with rat liver microsomes: qHTS cell viability counter screen (AID 1963580); further: nearly all actives have a fitted effect of over 45% in size
Outline: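 Luminescent ATP readout (CellTiter-Glo, 30 min at room temperature) reports viability of p53RE-bla HCT-116 cells after 16 h at 37 C with test compounds under metabolic activation by rat liver microsomes and NADPH at 0.5 mg/mL final each.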

[10] = p53 small molecule agonists, cell-based qHTS assay: qHTS cell viability counter screen (AID 1963581); further: nearly all actives have a fitted effect of over 45% in size
Outline: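 Cytotoxicity read-out: ATP-based luminescence (CellTiter-Glo, 30 min RT) measured in the same wells as the p53 reporter assay, HCT-116 p53RE-bla cells, 16 h compound exposure at 37 C.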

[11] = p53 small molecule agonists, cell-based qHTS assay (AID 1963582; active means well fitted activation curve with a large enough effect in the signal ratio in the repeat runs, not every such curve was filed as active; the % refers to the signal ratio)
Outline: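 Fluorescence intensity read-out of a beta-lactamase reporter under a p53 response element. Cells were exposed to DMSO-dissolved compounds for 16 h at 37 C, then developed with FRET substrate for 2 h at RT.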

[12] = target: 5-hydroxytryptamine receptor 2A (Homo sapiens) (UniProt P28223); test: 5-hydroxytryptamine receptor 2A (HTR2A) small molecule antagonists, cell-based qHTS assay (AID 1963586); further: nearly all actives have a fitted effect of over 45% in size
Outline: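 CHO cells stably expressing human HTR2A were plated for 18 h at 37 C, then loaded with calcium dye for 1 h. Compounds were preincubated 5 min at room temperature before DOI (4 nM solution) was added. Kinetic fluorescence was read for 3 min.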

[13] = target: 5-hydroxytryptamine receptor 2A (Homo sapiens) (UniProt P28223); test: 5-hydroxytryptamine receptor 2A (HTR2A) small molecule agonists, cell-based qHTS assay (AID 1963587); further: nearly all actives have a fitted effect of over 30% in size
Outline: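 HTR2A-CHO cells, plated 18 h at 37 C/5% CO2, dye-loaded 1 h at 37 C; compounds in DMSO added by pin tool (agonist mode). Intracellular calcium flux read as kinetic fluorescence on FDSS over 2 min at 1 s intervals.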

[14] = target: Muscarinic acetylcholine receptor M1 (Homo sapiens) (UniProt P11229); test: Cholinergic receptor muscarinic 1 (CHRM1) small molecule antagonists, cell-based qHTS assay (AID 1963588); further: nearly all actives have a fitted effect of over 40% in size
Outline: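 Compounds were tested at 15 concentrations in three independent runs. Dye-loaded CHRM1-CHO cells were exposed 5 min at room temperature before stimulation by acetylcholine added at 50nM. Intracellular calcium was read kinetically on FDSS for 3 min.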

[15] = target: Muscarinic acetylcholine receptor M1 (Homo sapiens) (UniProt P11229); test: Cholinergic receptor muscarinic 1 (CHRM1) small molecule agonists, cell-based qHTS assay (AID 1963589); further: nearly all actives have a fitted effect of over 35% in size
Outline: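 Calcium flux read-out: kinetic fluorescence at 1 sec intervals after pin-tool compound addition to dye-loaded CHRM1-CHO cells (human M1). Agonist mode; 15 concentrations tested in triplicate independent runs.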

[16] = cAMP Responsive Elements (CRE) small molecule antagonists, cell-based qHTS assay (AID 1963591; active means well fitted inhibition curve with a large enough effect in the signal ratio in the repeat runs, not every such curve was filed as active; the % refers to the signal ratio)
Outline: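 HEK293T CRE-bla; 18 h preincubation; compound pin-transfer; NKH477 0.25 uM final, 3 h, 37 C; LiveBLAzer FRET substrate 2 h RT.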

[17] = target: Beta-2 adrenergic receptor (Homo sapiens) (UniProt P07550); test: Adrenergic beta2 receptor (ADRB2) small molecule antagonists, cell-based qHTS assay (AID 1963592); further: series mostly up to about 92 µM; nearly all actives have a fitted effect of over 50% in size
Outline: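 Assay format: CHO-ADRB2 cells, 18-20hr seeding at 37C/5% CO2, then compound plus 1nM isoproterenol agonist mix for 0.5hr RT. Homogeneous time-resolved fluorescence cAMP detection after 1hr, expressed as 665/615 nm ratio.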

[18] = target: Beta-2 adrenergic receptor (Homo sapiens) (UniProt P07550); test: Adrenergic beta2 receptor (ADRB2) small molecule agonists, cell-based qHTS assay (AID 1963593);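 further: CHO cells stably overexpressing human ADRB2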
Outline: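 CHO cells stably over-expressing ADRB2 were plated overnight at 37C, then dosed with compounds plus a stimulation mix containing 100uM IBMX and 25uM Ro-20-1724 for 0.5hr at room temperature. cAMP was measured by HTRF competition, 1hr.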

[19] = target: D(2) dopamine receptor (Homo sapiens) (UniProt P14416); test: Dopamine D2 receptor (DRD2) small molecule agonists, cell-based qHTS assay (AID 1963594); further: nearly all actives have a fitted effect of over 35% in size
Outline: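 HEK293 cells stably expressing DRD2 were cultured 24 h at 37 C, then given Ro20-1724 (0.1 mM final) and compounds for 10 min at room temperature. NKH477 (200nM) was then added for 30 min. cAMP was read by HTRF.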

[20] = target: D(2) dopamine receptor (Homo sapiens) (UniProt P14416); test: Dopamine D2 receptor (DRD2) small molecule antagonists, cell-based qHTS assay (AID 1963595; active means well fitted inhibition curve with a large enough effect in the signal ratio in the repeat runs, with a control signal flat; the % refers to the signal ratio)
Outline: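 Human DRD2 antagonist qHTS measuring cAMP by HTRF. The cells are exposed to compound for 10 min, then to NKH477 (200 nM) and quinpirole (12 nM) for 30 min at RT, with Ro20-1724 (0.1 mM) present throughout.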

Measured: Potency

Chain of Muscarinic acetylcholine receptor M1 (Homo sapiens) (P11229 whole entry, looked up): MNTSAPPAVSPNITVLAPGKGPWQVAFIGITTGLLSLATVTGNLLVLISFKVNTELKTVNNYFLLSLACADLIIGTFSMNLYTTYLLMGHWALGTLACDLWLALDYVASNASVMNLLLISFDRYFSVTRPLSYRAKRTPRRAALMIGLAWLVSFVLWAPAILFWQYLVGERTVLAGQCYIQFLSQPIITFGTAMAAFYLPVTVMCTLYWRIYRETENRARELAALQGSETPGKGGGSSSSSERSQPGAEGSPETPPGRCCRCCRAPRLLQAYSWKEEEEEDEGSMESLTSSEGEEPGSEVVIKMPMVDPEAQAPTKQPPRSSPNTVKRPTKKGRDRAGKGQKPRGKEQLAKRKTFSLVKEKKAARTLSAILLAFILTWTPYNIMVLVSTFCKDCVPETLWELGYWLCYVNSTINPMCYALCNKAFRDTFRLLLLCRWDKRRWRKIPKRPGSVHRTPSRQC
Chain of 5-hydroxytryptamine receptor 2A (Homo sapiens) (P28223 whole entry, looked up): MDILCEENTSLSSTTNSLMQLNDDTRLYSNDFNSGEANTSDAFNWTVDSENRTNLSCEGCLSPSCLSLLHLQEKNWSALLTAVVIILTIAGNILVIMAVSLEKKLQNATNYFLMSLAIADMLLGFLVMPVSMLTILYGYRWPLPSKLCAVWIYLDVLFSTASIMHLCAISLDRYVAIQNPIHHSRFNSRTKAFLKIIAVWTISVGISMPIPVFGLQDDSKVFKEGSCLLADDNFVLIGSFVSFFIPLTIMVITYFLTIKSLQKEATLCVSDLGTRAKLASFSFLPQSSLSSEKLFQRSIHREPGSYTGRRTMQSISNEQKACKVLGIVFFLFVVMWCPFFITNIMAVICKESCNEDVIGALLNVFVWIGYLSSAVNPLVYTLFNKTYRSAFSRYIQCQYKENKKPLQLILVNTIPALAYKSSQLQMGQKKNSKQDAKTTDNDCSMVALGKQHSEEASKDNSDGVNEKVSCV
Chain of D(2) dopamine receptor (Homo sapiens) (P14416 whole entry, looked up): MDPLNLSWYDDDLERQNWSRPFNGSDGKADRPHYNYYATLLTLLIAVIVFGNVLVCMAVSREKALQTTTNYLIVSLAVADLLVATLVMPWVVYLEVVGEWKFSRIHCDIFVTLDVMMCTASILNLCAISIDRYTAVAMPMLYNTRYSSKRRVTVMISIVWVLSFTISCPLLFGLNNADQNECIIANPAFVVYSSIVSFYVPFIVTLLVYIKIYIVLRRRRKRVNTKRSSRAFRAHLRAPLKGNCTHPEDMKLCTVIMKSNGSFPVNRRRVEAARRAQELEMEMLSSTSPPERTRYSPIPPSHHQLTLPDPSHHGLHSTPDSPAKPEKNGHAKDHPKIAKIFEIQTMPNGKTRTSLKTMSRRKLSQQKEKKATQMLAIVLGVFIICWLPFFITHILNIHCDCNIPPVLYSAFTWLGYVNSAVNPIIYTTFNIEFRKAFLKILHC
Chain of Beta-2 adrenergic receptor (Homo sapiens) (P07550 whole entry, looked up): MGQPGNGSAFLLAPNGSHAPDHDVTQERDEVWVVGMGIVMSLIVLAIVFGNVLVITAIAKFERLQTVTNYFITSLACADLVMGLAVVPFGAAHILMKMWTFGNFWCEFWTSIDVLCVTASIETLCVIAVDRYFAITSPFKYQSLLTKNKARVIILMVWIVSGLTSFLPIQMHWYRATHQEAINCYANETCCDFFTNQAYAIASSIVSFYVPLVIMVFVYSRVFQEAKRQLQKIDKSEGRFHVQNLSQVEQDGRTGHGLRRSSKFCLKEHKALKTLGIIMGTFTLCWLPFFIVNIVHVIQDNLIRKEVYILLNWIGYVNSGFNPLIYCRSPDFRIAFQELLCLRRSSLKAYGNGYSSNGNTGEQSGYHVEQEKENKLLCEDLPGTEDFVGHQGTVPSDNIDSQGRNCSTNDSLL
Chain of Gonadotropin-releasing hormone receptor (Homo sapiens) (P30968 whole entry, looked up): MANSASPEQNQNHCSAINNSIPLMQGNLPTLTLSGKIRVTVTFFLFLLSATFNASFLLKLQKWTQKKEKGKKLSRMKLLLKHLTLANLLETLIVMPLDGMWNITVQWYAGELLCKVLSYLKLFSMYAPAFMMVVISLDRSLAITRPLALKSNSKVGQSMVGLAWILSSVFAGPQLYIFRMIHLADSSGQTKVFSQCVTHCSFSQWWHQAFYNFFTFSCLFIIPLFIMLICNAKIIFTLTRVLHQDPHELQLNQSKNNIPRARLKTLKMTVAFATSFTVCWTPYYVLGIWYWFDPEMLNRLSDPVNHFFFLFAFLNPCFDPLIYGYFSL
Chain of KiSS-1 receptor (Homo sapiens) (Q969F8 whole entry, looked up): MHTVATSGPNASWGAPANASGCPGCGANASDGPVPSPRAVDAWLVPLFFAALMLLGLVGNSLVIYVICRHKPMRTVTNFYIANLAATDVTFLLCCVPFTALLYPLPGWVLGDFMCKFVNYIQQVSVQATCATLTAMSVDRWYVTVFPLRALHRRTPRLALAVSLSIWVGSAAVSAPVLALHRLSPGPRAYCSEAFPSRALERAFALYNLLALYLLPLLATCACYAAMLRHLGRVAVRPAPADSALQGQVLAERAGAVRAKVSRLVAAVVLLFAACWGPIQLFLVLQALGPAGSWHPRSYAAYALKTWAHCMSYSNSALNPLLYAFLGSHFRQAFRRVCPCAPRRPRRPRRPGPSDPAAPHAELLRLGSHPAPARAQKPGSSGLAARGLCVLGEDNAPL

[Cl][Nd]([Cl])[Cl]
inactive: all assays above

CCCC(O)C(O)CO (stereo unspecified)
not listed: [18] | [19]
inactive: all other assays above

CCCC(=O)OCC(COC(=O)CCC)OC(=O)CCC
inactive: all assays above

CCCCC(CC)COCCO (stereo unspecified)
inactive: all assays above

CC#N
not listed: [18] | [20]
inactive: all other assays above

COc1cccc(OC)c1
inactive: all assays above
